Results published in PubChem BioAssay.
Records with an inconclusive call do not appear. Activity calls are given as the source filed them.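 Rule for the calls, unless noted: active = aptamer binding inhibition above 30%, about 3 SD of noise from non-fluorescent compounds; inactive = inhibition at or below 30%.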

Legend:
[1] = yeast TOR pathway RPL19A-GFP modulators, primary screen, cell-based, S. cerevisiae, multiplex flow cytometry (AID 1862; in the data active = percent of DMSO control GFP below about 86%;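 note: lower values mimic rapamycin by blocking the RPL19A rise seen in DMSO cells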); settings: S. cerevisiae RPL19A-GFP strain, flow cytometry fluorescence, 3 h; at 10 µM; stronger effect = lower value
[2] = modulators of MEP2-GFP levels in yeast, primary screen, S. cerevisiae, multiplex flow cytometry (AID 1867;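 active = GFP response, as percent of the DMSO control, above the screen-wide mean plus 3 SD, about 139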;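 note: median GFP channel fluorescence of barcode-gated MEP2-GFP cells measured by flow cytometry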); settings: S. cerevisiae MEP2-GFP strain, 3 h, at 10 µM, stronger effect = higher value, 100% means same as DMSO wells
[3] = modulators of CIT2-GFP expression in yeast, primary screen, S. cerevisiae, GFP fusion, multiplex flow cytometry (AID 1870;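 active = percent response above a set limit, the screen-wide mean plus 3 SD, cut at about 130% in these data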;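 note: barcoded CIT2-GFP strain pooled with four other GFP strains with rapamycin as positive control; median GFP fluorescence per well over plate mean of DMSO wells so 100% = DMSO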); settings: 3 h, at 10 µM, stronger effect = higher value
[4] = modulators of LAP4-GFP expression in yeast, primary screen, S. cerevisiae, multiplex flow cytometry (AID 1873;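 active = GFP signal, as percent of the solvent control, above the screen mean plus 3 SD, about 149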); settings: 3 h, at 10 µM, stronger effect = higher value
[5] = modulators of AGP1-GFP expression in yeast TOR pathway, primary screen, cell-based, multiplex flow cytometry, S. cerevisiae (AID 1887;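 active = GFP signal above the screen-wide mean plus 3 SD, that is over about 124.5% of the solvent control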;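 note: AGP1-GFP fusion strain of S. cerevisiae within a five-strain barcoded multiplex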); settings: 3 h, at 10 µM, stronger effect = higher value
[6] = inhibitors of CD8+ T cell-vesicle binding, pilot screen, LFA-1/ICAM-1 modulator project, MLPCN validation set, flow cytometry (AID 2523;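 active = response below a set limit, under 55% cells CD8-positive and vesicle-bound, and CD8 cells' 90th-percentile brightness under 279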;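 for vesicle binding response: mean PE anti-B7-1 fluorescence of CD8+ cells relative to row control; 100% = QL9-loaded vesicles with DMSO vehicle in the same plate row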); settings: 2C mouse CD8+ T cells, at 7 µM, stronger effect = lower value; double positive events: measured here: CD8+/vesicle+ event percentage
[7] = molecular target: Integrin beta-1 (Homo sapiens) + Integrin alpha-4 (Homo sapiens) (UniProt P13612+P05556); assay: inhibition of HUTS-21 binding to VLA-4, pilot screen, VLA-4 allosteric modulator project, U937 cells, HUTS-21 mAb, flow cytometry, validation set (AID 2674;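 active = inhibition above 50%, about 3 SD of the validation set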;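 note: antibody binding induced by the VLA-4 ligand LDV present at three times its Kd; 0% = LDV ligand with antibody and no compound and 100% = antibody without LDV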); settings: HUTS-21 LIBS mAb binding, at 6.7 µM, stronger effect = higher value, binding induced by LDV ligand
Chain of Integrin beta-1 (Homo sapiens) + Integrin alpha-4 (Homo sapiens) (P05556 whole entry, looked up): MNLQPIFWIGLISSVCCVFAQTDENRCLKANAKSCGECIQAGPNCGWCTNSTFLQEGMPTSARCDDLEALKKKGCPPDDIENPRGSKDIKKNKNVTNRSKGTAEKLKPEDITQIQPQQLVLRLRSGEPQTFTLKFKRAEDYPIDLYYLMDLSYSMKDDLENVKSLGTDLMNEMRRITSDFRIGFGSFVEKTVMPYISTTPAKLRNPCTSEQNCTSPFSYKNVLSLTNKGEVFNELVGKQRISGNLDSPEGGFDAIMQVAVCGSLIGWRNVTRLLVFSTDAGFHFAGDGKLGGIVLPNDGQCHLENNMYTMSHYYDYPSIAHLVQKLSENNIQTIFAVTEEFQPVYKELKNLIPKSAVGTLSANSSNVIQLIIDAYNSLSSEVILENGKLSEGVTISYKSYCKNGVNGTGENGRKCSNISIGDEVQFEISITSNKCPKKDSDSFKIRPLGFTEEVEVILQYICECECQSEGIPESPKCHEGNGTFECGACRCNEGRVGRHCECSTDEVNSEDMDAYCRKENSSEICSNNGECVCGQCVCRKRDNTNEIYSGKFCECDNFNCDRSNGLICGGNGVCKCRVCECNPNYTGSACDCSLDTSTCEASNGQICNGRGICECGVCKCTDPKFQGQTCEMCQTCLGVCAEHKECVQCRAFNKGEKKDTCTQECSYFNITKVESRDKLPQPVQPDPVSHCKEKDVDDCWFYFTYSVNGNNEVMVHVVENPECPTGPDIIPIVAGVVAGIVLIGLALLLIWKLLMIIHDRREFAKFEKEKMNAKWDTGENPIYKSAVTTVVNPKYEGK
Chain of Integrin beta-1 (Homo sapiens) + Integrin alpha-4 (Homo sapiens) (P13612 whole entry, looked up): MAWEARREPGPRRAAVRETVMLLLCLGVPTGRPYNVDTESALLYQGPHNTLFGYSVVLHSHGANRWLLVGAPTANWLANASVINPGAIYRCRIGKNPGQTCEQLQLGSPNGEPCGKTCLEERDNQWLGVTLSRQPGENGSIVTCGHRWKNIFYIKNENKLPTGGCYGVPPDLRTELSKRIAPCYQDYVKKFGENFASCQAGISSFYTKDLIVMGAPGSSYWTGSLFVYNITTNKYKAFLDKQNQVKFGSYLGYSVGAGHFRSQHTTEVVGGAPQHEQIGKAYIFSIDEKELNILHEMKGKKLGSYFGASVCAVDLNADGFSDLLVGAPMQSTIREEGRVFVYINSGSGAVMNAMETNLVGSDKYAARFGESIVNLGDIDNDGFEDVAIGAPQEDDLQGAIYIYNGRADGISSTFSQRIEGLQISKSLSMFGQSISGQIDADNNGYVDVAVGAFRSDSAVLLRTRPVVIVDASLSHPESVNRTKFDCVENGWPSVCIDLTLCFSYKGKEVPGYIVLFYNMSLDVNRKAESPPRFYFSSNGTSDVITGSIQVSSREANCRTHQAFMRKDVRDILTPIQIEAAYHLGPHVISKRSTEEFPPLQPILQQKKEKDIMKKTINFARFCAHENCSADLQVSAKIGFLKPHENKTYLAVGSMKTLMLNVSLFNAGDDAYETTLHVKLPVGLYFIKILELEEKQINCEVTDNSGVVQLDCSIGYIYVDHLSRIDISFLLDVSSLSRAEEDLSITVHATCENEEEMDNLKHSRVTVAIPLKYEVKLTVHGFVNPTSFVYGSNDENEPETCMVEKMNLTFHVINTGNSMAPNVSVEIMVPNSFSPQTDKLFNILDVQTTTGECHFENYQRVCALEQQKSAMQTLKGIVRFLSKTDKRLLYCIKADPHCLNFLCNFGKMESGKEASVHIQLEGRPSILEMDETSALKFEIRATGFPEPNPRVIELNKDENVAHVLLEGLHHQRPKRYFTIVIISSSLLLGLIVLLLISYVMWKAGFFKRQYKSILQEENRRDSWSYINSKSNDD

[8] = superoxide lowering in aged yeast cells, pilot screen, validation compound set (AID 2706;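 active = superoxide response below 65% of plate, a cut near 3 SD across the whole screen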;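 note: yeast exposed to compound for one week at 30 degrees C before staining; 100% = mean of all compound wells on the same plate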); settings: S. cerevisiae aging, superoxide DHE fluorescence; at 10 µM; stronger effect = lower value
[9] = molecular target: Beta-adrenergic receptor kinase 1 (Homo sapiens) (UniProt P25098); assay: GRK2 binders displacing RNA aptamer, biochemical, validation, human GRK2, bead flow cytometry (AID 488806); settings: bead-bound GRK2, FAM-aptamer displacement, at 10 µM, stronger effect = higher value
Chain of Beta-adrenergic receptor kinase 1 (Homo sapiens) (P25098 whole entry, looked up): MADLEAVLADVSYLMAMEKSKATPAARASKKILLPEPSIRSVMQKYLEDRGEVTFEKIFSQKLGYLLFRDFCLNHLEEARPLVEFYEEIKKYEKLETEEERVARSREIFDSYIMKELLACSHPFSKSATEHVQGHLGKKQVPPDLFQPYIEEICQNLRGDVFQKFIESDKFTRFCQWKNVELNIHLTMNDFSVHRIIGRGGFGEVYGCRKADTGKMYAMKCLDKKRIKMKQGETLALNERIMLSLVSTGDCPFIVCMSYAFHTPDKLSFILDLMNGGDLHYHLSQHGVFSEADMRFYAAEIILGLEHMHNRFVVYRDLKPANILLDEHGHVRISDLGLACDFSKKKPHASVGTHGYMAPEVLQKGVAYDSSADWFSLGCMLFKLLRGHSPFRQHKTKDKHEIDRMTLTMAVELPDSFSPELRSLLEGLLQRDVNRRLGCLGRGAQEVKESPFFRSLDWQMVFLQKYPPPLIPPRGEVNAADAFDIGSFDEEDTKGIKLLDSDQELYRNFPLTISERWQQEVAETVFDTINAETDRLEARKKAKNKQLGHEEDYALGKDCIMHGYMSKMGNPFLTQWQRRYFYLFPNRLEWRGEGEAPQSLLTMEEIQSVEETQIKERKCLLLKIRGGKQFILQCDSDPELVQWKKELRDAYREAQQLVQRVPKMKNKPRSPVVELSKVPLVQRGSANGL

[10] = molecular target: Beta-2 adrenergic receptor (Homo sapiens) (UniProt P07550); assay: beta2AR agonists driving receptor internalization, pilot screen, cell-based, FAP fluorogen, flow cytometry, validation set (AID 504459;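 active = percent response above 42, roughly 3 SD of non-fluorescent test compounds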;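 note: agonist-driven loss of surface beta2AR via internalization measured by FAP dye flow cytometry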); settings: Am2.2-beta2AR cells, FAP surface receptor flow cytometry; at 10 µM; stronger effect = higher value
Chain of Beta-2 adrenergic receptor (Homo sapiens) (P07550 whole entry, looked up): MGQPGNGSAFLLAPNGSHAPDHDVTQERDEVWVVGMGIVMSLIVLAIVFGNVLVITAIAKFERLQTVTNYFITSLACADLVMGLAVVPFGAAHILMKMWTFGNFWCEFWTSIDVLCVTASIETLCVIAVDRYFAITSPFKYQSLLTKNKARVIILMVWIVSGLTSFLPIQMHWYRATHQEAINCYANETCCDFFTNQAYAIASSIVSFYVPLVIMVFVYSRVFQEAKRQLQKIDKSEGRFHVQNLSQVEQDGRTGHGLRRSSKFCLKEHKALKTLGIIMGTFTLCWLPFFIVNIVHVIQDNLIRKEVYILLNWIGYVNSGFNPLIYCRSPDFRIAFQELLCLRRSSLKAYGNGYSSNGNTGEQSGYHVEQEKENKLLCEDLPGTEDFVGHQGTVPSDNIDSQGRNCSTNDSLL

[11] = molecular target: AP-2 complex subunit beta (Homo sapiens) (UniProt P63010); assay: inhibitors of arrestin peptide binding to AP2, pilot screen, biochemical, validation set, GST-AP2 beads, flow cytometry (AID 504541;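 active = inhibition above 54%, about 3 SD of non-fluorescent compounds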;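 note: AP2 carries R879A mutation and is captured from E. coli lysate; bead-bound FITC arrestin peptide fluorescence measuring arrestin peptide binding to AP2; 0% = DMSO wells and 100% = excess unlabeled arrestin peptide control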); settings: FITC arrestin peptide, at 10 µM, stronger effect = higher value, AP2 beta2 appendage fragment, R879A mutant
Chain of AP-2 complex subunit beta (Homo sapiens) (P63010 whole entry, looked up, the tested form may be a part, one chain of several): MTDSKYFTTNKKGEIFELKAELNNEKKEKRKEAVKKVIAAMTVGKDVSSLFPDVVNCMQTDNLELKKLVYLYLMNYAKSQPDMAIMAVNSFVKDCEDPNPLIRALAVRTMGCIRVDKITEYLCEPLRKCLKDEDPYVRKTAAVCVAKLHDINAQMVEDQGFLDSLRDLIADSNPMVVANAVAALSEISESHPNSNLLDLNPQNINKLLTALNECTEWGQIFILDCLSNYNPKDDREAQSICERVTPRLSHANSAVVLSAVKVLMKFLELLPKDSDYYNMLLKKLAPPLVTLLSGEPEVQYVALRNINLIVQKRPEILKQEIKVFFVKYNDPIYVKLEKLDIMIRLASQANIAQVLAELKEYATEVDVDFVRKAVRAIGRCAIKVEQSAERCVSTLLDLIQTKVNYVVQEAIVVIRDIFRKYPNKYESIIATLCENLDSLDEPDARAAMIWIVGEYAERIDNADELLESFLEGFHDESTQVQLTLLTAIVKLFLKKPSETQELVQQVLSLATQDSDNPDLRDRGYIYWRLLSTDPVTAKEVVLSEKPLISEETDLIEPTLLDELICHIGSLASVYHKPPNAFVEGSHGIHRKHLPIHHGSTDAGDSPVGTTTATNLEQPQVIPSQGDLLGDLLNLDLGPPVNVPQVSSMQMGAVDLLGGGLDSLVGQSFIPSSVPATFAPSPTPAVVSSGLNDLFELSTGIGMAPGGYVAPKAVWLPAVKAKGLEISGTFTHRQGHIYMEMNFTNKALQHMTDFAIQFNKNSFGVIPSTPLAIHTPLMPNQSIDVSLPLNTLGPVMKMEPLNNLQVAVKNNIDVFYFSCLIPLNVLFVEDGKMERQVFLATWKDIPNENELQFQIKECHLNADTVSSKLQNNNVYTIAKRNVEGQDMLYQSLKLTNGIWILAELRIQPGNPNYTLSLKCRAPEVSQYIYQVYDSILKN

[12] = yeast V-ATPase proton transport modulators, S. cerevisiae, pHLuorin, HTS validation (AID 504600; in the data active = response above about 15%;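 note: plate controls were DMSO for no effect and reference compound for full effect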); settings: S. cerevisiae pHLuorin cytosolic pH, at 10 µM, stronger effect = higher value
[13] = system: anti-desmoglein-3 scFv antibody binding to human DSG3; assay: inhibitors of anti-DSG3 scFv binding to DSG3, pilot screen, biochemical, validation compound set, bead-based, flow cytometry (AID 588368;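 active = binding below the plate cutoff, the plate median minus 3 SD, with a reading above zero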;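 note: signal is the median channel fluorescence of bead-bound GFP antibody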); settings: Protein G beads, DSG3-Fc, scFv-GFP binding, at 10 µM, stronger effect = lower value
[14] = inhibitors of fungal efflux pumps CDR1, CDR2, MDR1, pilot screen, validation compound set, multiplex, phenotypic (AID 588506;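 active = efflux inhibition above 0.42, the validation set average plus 4 SD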;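 note: Nile Red retained in cells so higher fluorescence means more efflux inhibition; 0 = negative control wells and 1 = enniatin B 25 µM full block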); settings: S. cerevisiae pump-expressing triplex, Nile Red efflux flow cytometry; at 10 µM; stronger effect = higher value; the pumps come from Candida albicans
[15] = molecular target: ATP-binding cassette sub-family B member 6 (Homo sapiens) (UniProt Q9NP58); assay: ABCB6 transporter inhibitors, pilot screen, K562-ABCB6 cells, flow cytometry, validation set (AID 588550;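 active = inhibition above the screen-wide mean plus 3 SD, about 51%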;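 note: 0% = DMSO wells and 100% = benzethonium chloride 70 µM positive control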); settings: K562-ABCB6 porphyrin accumulation, 1 h, at 10 µM, stronger effect = higher value
Chain of ATP-binding cassette sub-family B member 6 (Homo sapiens) (Q9NP58 whole entry, looked up): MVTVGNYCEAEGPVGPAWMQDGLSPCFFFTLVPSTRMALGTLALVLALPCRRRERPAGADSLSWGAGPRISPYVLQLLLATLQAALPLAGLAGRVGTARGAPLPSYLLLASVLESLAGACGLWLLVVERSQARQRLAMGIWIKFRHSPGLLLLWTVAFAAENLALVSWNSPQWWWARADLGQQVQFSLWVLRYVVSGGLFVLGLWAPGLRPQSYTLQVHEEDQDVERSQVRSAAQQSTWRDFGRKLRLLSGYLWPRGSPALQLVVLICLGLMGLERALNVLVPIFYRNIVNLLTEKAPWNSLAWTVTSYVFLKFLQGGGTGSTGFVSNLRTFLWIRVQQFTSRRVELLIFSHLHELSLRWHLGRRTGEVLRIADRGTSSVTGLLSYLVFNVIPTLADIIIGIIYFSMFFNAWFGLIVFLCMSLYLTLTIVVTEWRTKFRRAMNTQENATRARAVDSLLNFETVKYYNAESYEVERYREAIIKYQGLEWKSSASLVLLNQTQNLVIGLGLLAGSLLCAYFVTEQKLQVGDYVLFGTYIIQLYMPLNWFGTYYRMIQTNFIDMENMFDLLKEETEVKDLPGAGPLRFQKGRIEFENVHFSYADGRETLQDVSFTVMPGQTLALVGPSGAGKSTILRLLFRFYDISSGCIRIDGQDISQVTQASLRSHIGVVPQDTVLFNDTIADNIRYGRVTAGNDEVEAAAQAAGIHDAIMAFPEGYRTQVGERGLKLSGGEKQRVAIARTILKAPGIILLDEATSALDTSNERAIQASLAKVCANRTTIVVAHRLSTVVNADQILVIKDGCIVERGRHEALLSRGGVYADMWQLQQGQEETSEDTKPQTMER

[16] = promoters of myeloid differentiation in arrested cells, primary screen, cell-based, GFP/MAC1 double positive, flow cytometry, validation set (AID 588685;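 active = differentiation response of at least 50%, scaled between solvent and reference control, from cells with both markers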;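 note: compound exposure lasts four days before antibody staining and flow analysis; 0% = DMSO wells and 100% = 5 µM fulvestrant positive control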); settings: ER-HoxA9 marrow cells, stronger effect = higher value, normalized: vehicle 0, fulvestrant 100

Cc1cc(O)c(C(C)C)cc1C1(c2cc(C(C)C)c(O)cc2C)OC(=O)c2ccccc21
active: inhibition [11] 62.6%
inactive: percent of DMSO control GFP [1] 104% | GFP response vs DMSO [2] 107% | percent response of DMSO control [3] 104% | GFP response vs DMSO [4] 120% | GFP response, % of DMSO [5] 108% | vesicle binding response [6] 219% | inhibition [7] 43.2% | superoxide response (% of plate) [8] 88.7% | aptamer binding inhibition [9] -2% | response [10] 3.1% | response [12] -4.85% | binding (% of control) [13] 101% | efflux inhibition (fraction of control) [14] -0.09 | inhibition [15] 5% | differentiation response [16] 15.7%
61.7%: double positive events [6]

COc1cc(NC(=O)COc2ccccc2)c(OC)cc1NC(C)=O
inactive: percent of DMSO control GFP [1] 101% | GFP response vs DMSO [2] 133% | percent response of DMSO control [3] 114% | GFP response vs DMSO [4] 94.6% | GFP response, % of DMSO [5] 101% | vesicle binding response [6] 216% | inhibition [7] -14.9% | superoxide response (% of plate) [8] 93% | aptamer binding inhibition [9] 1% | response [10] -3.81% | inhibition [11] -5.93% | response [12] -0.91% | binding (% of control) [13] 110% | efflux inhibition (fraction of control) [14] -0.42 | inhibition [15] 0% | differentiation response [16] 5.73%
59.7%: double positive events [6]

O=C(CS(=O)(=O)c1ccccc1)c1ccc2c(c1)OCCO2
57.1%: double positive events [6]
inactive: percent of DMSO control GFP [1] 99.7% | GFP response vs DMSO [2] 103% | percent response of DMSO control [3] 100% | GFP response vs DMSO [4] 112% | GFP response, % of DMSO [5] 113% | vesicle binding response [6] 194% | inhibition [7] -9.63% | superoxide response (% of plate) [8] 98.2% | aptamer binding inhibition [9] 4% | response [10] -29.9% | inhibition [11] -15.5% | response [12] -0.24% | binding (% of control) [13] 103% | efflux inhibition (fraction of control) [14] 0.12 | inhibition [15] 5% | differentiation response [16] -1.05%

Cc1ccc(S(=O)(=O)Oc2ccccc2/C=N/N=C(N)N)cc1
inactive: percent of DMSO control GFP [1] 102% | GFP response vs DMSO [2] 103% | percent response of DMSO control [3] 104% | GFP response vs DMSO [4] 93.7% | GFP response, % of DMSO [5] 103% | vesicle binding response [6] 172% | inhibition [7] 12.6% | superoxide response (% of plate) [8] 97.8% | aptamer binding inhibition [9] 1% | response [10] 7.63% | inhibition [11] 6.93% | response [12] -0.49% | binding (% of control) [13] 103% | efflux inhibition (fraction of control) [14] 0.01 | inhibition [15] 7% | differentiation response [16] -2.64%
68.2%: double positive events [6]

c1ccc(Nc2cccc3c(Nc4ccccc4)cccc23)cc1
inactive: percent of DMSO control GFP [1] 104% | GFP response vs DMSO [2] 107% | percent response of DMSO control [3] 105% | GFP response vs DMSO [4] 88.7% | GFP response, % of DMSO [5] 97.8% | vesicle binding response [6] 284% | inhibition [7] -28.5% | superoxide response (% of plate) [8] 98.3% | aptamer binding inhibition [9] 1% | response [10] 6.03% | inhibition [11] 21.9% | response [12] 0.51% | binding (% of control) [13] 91.6% | efflux inhibition (fraction of control) [14] 0.18 | inhibition [15] -26% | differentiation response [16] 14.9%
62%: double positive events [6]

CCCCCCCCNC(C)C(O)c1ccc(SC(C)C)cc1 (stereo not given)
inactive: percent of DMSO control GFP [1] 93.5% | GFP response vs DMSO [2] 130% | percent response of DMSO control [3] 102% | GFP response vs DMSO [4] 85.3% | GFP response, % of DMSO [5] 92.2% | inhibition [7] -12% | superoxide response (% of plate) [8] 115% | aptamer binding inhibition [9] -13% | response [10] 10.9% | inhibition [11] 15.9% | response [12] -2.14% | binding (% of control) [13] 109% | efflux inhibition (fraction of control) [14] -0.17 | inhibition [15] 11% | differentiation response [16] 2.46%
38.1%: double positive events [6]
active: vesicle binding response [6] 47.2%

C=C(C)C(=O)Nc1ccc(NC(C)C)cc1
66%: double positive events [6]
inactive: percent of DMSO control GFP [1] 104% | GFP response vs DMSO [2] 104% | percent response of DMSO control [3] 97.6% | GFP response vs DMSO [4] 106% | GFP response, % of DMSO [5] 101% | vesicle binding response [6] 170% | inhibition [7] 9.63% | superoxide response (% of plate) [8] 96.6% | aptamer binding inhibition [9] 4% | response [10] 0.61% | inhibition [11] 19.3% | response [12] -7.05% | binding (% of control) [13] 95.1% | efflux inhibition (fraction of control) [14] -0.09 | inhibition [15] 0% | differentiation response [16] -8.96%

CN(C)CCOC(c1ccccc1)c1ccccc1
43.1%: double positive events [6]
inactive: percent of DMSO control GFP [1] 94.4% | GFP response vs DMSO [2] 123% | percent response of DMSO control [3] 115% | GFP response vs DMSO [4] 87.5% | GFP response, % of DMSO [5] 89.4% | vesicle binding response [6] 107% | inhibition [7] 1.61% | superoxide response (% of plate) [8] 96.7% | aptamer binding inhibition [9] -1% | response [10] -13.1% | inhibition [11] 29.6% | response [12] -7.12% | binding (% of control) [13] 98% | inhibition [15] 2% | differentiation response [16] 1.64%
active: efflux inhibition (fraction of control) [14] 0.52

O=C(O)c1cc2cc(Cl)cc(Cl)c2oc1=O
active: vesicle binding response [6] 63.6%
inactive: percent of DMSO control GFP [1] 97.9% | GFP response vs DMSO [2] 129% | percent response of DMSO control [3] 104% | GFP response vs DMSO [4] 80.9% | GFP response, % of DMSO [5] 93.1% | inhibition [7] -12.9% | superoxide response (% of plate) [8] 113% | aptamer binding inhibition [9] 7% | response [10] -14.8% | inhibition [11] 8.6% | response [12] 10.3% | binding (% of control) [13] 98.7% | efflux inhibition (fraction of control) [14] 0.05 | inhibition [15] 8% | differentiation response [16] 27.8%
41.9%: double positive events [6]

COc1cccc(OCc2nnc(-c3cccs3)o2)c1
inactive: percent of DMSO control GFP [1] 103% | GFP response vs DMSO [2] 105% | percent response of DMSO control [3] 102% | GFP response vs DMSO [4] 120% | GFP response, % of DMSO [5] 99.6% | vesicle binding response [6] 248% | inhibition [7] 5.69% | superoxide response (% of plate) [8] 104% | aptamer binding inhibition [9] 3% | response [12] -2.54% | binding (% of control) [13] 102% | efflux inhibition (fraction of control) [14] 0.08 | inhibition [15] -5% | differentiation response [16] -0.06%
60.1%: double positive events [6]
active: response [10] 55.8% | inhibition [11] 61%
